Binding signal data for 43 sequences are collected here from publication PMC7819943, “Rice protein-binding microarrays: a tool to detect cis-acting elements near promoter regions in rice”.

Whole data set: some 68,000 sequences, median “fluorescence intensity (a.u.)” near 9,100, cut for the highest 2% near 16,000. The entries come from a sample that favours the highest values as a whole.

The test deals with OsWRKY34 (Oryza sativa, UniProt Q0JBA9 1-250). Briefly: protein-binding microarray (RPBM); PBS, 2% BSA, 51.3 ng/ul salmon testes DNA, 50 uM zinc acetate, 200 nM TF, 25 C, 1 h; high values mean tight binding. The note with it: protein: recombinant; tags: N-terminal polyhistidine and DsRed monomer fusion (pET32a); label: CyDye5-dUTP incorporated in the synthesized complementary strand; 3' TTTTT single-stranded linker to array surface; dsDNA, one strand shown. The method, boiled down: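 Transcription factors were made in E. coli BL21-CodonPlus as N-terminal fusions to a polyhistidine tag and DsRed, then purified on Ni–NTA. After primer extension with Cy5-dUTP and blocking with 2% BSA, a custom Agilent array was exposed for 1 h at 25 °C to 200 nM protein in PBS, 2% BSA, salmon testes DNA and 50 µM zinc acetate. Washed arrays were scanned on an Axon 4000B, and the binding signal is per-feature fluorescence intensity in arbitrary units.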
Chain of OsWRKY34 (Q0JBA9 entry or part of it): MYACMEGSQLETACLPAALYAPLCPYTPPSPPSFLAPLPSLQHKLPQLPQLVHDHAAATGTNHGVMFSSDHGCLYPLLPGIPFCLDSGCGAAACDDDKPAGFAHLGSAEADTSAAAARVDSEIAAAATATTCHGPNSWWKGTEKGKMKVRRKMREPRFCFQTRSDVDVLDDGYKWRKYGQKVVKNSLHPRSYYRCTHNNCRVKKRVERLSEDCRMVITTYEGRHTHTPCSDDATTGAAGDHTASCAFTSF
With “GCGGCAGGTTTCGGCGGCGGGGCGGGCGGCAGGTGTCGGCCGGAGTCACCTAGTGCAG”, the binding signal is 20000 fluorescence intensity (a.u.).
The figure for “AGAACGAACAGTCAAACATATGCTAAAAAGTCAACGGTGTCGGAGTCACCTAGTGCAG” is 10200 fluorescence intensity (a.u.).
In the case of “TATGTGCTAAAAAGTCAACGGTGTCAAACATTTCGAAACGCGGAGTCACCTAGTGCAG”, the binding signal was 14000 fluorescence intensity (a.u.).
The figure for “GATTCCTTCCTTTTGTTTTTGGGCCGAATTCTCCTTCTTTCGGAGTCACCTAGTGCAG” is 13000 fluorescence intensity (a.u.); for “TTTTGACGACCCTAGCAATATTGCTATACACTCTTCATTCCGGAGTCACCTAGTGCAG” it is 10700 fluorescence intensity (a.u.).
The result for “CCTCGAGCTGTGCACGGCTGGTTCGTCTCGCGCCGCTTATCGGAGTCACCTAGTGCAG” reads 10900 fluorescence intensity (a.u.).
The result for “ATTCGTGCTCAGTTGTTTCTTTTCCAACTCCGGCGTCCTCCGGAGTCACCTAGTGCAG” reads 8150 fluorescence intensity (a.u.).
Turning to “TCGCGCGTGTCACTGGGTTTGGGTTGGGTCTCTCTCTCTCCGGAGTCACCTAGTGCAG”, the binding signal was 18400 fluorescence intensity (a.u.).
The result for “TGGGGTTTTCTTTTTTGGGTTGGGTTGATCTTTTGGGTGGCGGAGTCACCTAGTGCAG” reads 36600 fluorescence intensity (a.u.).
The figure for “GCCTCGATCGCGGCGGTGGCGGTGGGGAGGGGAGCGCACCCGGAGTCACCTAGTGCAG” is 19000 fluorescence intensity (a.u.).
The figure for “TTTTTATACTGTTGGTACATATTCAAATTTGTCAAACATTCGGAGTCACCTAGTGCAG” is 8960 fluorescence intensity (a.u.); for “CGTTTGTACTGTGTGGTGGTTGGTGATTGGGTGTTGTGCCCGGAGTCACCTAGTGCAG” it is 13900 fluorescence intensity (a.u.).
As for “ACATGGGAATTTTGGTGGGATGGGGATGGGGAATTGACCTCGGAGTCACCTAGTGCAG”, the binding signal is 14100 fluorescence intensity (a.u.).
The figure for “GTCACCAGTGTCCGCCAATAATTTGCACATCTTCTCATATCGGAGTCACCTAGTGCAG” is 10300 fluorescence intensity (a.u.); for “TTTCGACTAACGTTTGACCATTCGTTTTATTCAAAATTTTCGGAGTCACCTAGTGCAG” it is 8880 fluorescence intensity (a.u.).
The figure for “CAAGGCCCGCCCATCCGTCTCCTCACACTCTGGCACACCTCGGAGTCACCTAGTGCAG” is 8580 fluorescence intensity (a.u.).
As for “GGGAAACCAGGCTATCCTCTTGGTCACTCTGCACCAATTCCGGAGTCACCTAGTGCAG”, the binding signal is 10500 fluorescence intensity (a.u.).
The result for “CATCTTCGTCCTTTAAATTTGTTTTATTTTAAATCCTCTACGGAGTCACCTAGTGCAG” reads 8400 fluorescence intensity (a.u.); that for “TATCTTGCCTAGCATATTGTCCGTGCGTTATTGCGATTTTCGGAGTCACCTAGTGCAG”, 10500 fluorescence intensity (a.u.).
The result for “TATTTCGATTTGATGGCTTCCTGTTGCTTTTCCTGTTAATCGGAGTCACCTAGTGCAG” reads 14000 fluorescence intensity (a.u.); that for “GATTAGAATCCGGGTGGGCTGTTTCCACCACAAGAAACTACGGAGTCACCTAGTGCAG”, 8990 fluorescence intensity (a.u.).
The figure for “GCCTCCGCCGCCGCCGCCGCCGCCGCGTCGTCTCCGACCGCGGAGTCACCTAGTGCAG” is 9710 fluorescence intensity (a.u.); for “TCAAAACGGCCCACTCGCCGCCCGCCACGTGTCCGACCCGCGGAGTCACCTAGTGCAG” it is 8920 fluorescence intensity (a.u.).
On to “GGGATTGGATTGGGTTGGGTTGGATTGGAGAGAGAGAATGCGGAGTCACCTAGTGCAG”, for which the binding signal is 31400 fluorescence intensity (a.u.).
The figure for “GCTTTATCGTGCAAACACCTAAGCTGATAAAGGCAAAGGTCGGAGTCACCTAGTGCAG” is 23200 fluorescence intensity (a.u.); for “AGACGAATGGTCAAACACGTATTAAAAAGTCAACGGTGTCCGGAGTCACCTAGTGCAG” it is 19700 fluorescence intensity (a.u.); for “TTTGACATCATTGACTTTTTAGCACATATTTGACCGTTCGCGGAGTCACCTAGTGCAG” it is 14400 fluorescence intensity (a.u.).
The result for “CATTTTTGTTTTTTACTGGGAGATTTTTTTTCCTTTTTCTCGGAGTCACCTAGTGCAG” reads 11200 fluorescence intensity (a.u.); that for “TGCTAAAAAGTCAACGGTGTCAAACATTTCGAAACGGAGGCGGAGTCACCTAGTGCAG”, 10900 fluorescence intensity (a.u.).
As for “TTGATGGGTTTTGGGTTTTTGTGCTGCTCCTTTTTCGTAACGGAGTCACCTAGTGCAG”, the binding signal was 19800 fluorescence intensity (a.u.).
In the case of “GAGGGATGTCTTATATCTAGTTTTGTGGTTGGAGGATGATCGGAGTCACCTAGTGCAG”, the binding signal is 8770 fluorescence intensity (a.u.).
The figure for “TCTATCTGCCTGACTATCTCTATCTCGATCTCGTCCAGGACGGAGTCACCTAGTGCAG” is 9860 fluorescence intensity (a.u.); for “GGTTATTATATCTACAAAATTCTTGCACACCTCAGCAATGCGGAGTCACCTAGTGCAG” it is 8090 fluorescence intensity (a.u.); for “ACTTAGGAGAGATTGCCTGAGTGCCATCTTTTTTGTATCTCGGAGTCACCTAGTGCAG” it is 8960 fluorescence intensity (a.u.).
Turning to “CGAGGGTTTGGGAGTCGGGGAATTCGGGGTTTGGGGCCGCCGGAGTCACCTAGTGCAG”, the binding signal was 26700 fluorescence intensity (a.u.).
The figure for “TCGGTTTCATACGTGGGGTCTGTTGGTGGAGGTGTTGCCACGGAGTCACCTAGTGCAG” is 9440 fluorescence intensity (a.u.); for “TCACCATCTCGACTCAGCCAATCCATTTCTAAATTTTATACGGAGTCACCTAGTGCAG” it is 8690 fluorescence intensity (a.u.); for “TCGCCGTTCGCTGGTATATGCCGTTGTCTTGGAATCATCTCGGAGTCACCTAGTGCAG” it is 11100 fluorescence intensity (a.u.).
The figure for “CCTAGACCCCTTCTCACGCCGCCAGCCCGTCACACCGAGTCGGAGTCACCTAGTGCAG” is 8790 fluorescence intensity (a.u.); for “AAGGTGGTGGGGCAGGTGGAGCGGGTGGTCGGGGCGACGCCGGAGTCACCTAGTGCAG” it is 11300 fluorescence intensity (a.u.); for “GTTCTCGGTGTGTACTTGGTCCATCAGTCTCTTCAGATCTCGGAGTCACCTAGTGCAG” it is 8120 fluorescence intensity (a.u.).
The figure for “CGTGGGGTTTTCTTGTTTCGGAGGTAGGGAGAGGTTTCGTCGGAGTCACCTAGTGCAG” is 11900 fluorescence intensity (a.u.); for “ACCCAAAGCCACCCGCAACAACCGACGACGACGACGACCGCGGAGTCACCTAGTGCAG” it is 18200 fluorescence intensity (a.u.).
